Inconclusive results are not listed. A number with no mark means an inactive call. The source made the active and inactive calls. The call rests on the fitted dose curve; in most records, active means well fitted activation curve with a large enough effect; inconclusive means small, poorly fitted or top-dose-only effect; inactive means no such curve, though single readings can be large or run the other way.
Test: Confirmation Concentration-Response Assay for Enhancers of SMN2 Splice Variant Expression for Further Probe SAR
Settings: HEK293 SMN2 exon7-luciferase splicing reporter, luminescence, 30-36 h; series mostly up to 46.1 µM; activity, positive = activation: at the top concentration
From the text: NIH Chemical Genomics Center [NCGC] NIH Molecular Libraries Probe Production centers Network [MLPCN] MLPCN Grant: R03 MH084179-01 Assay Submitter (PI): Elliot Androphy NCGC Assay Overview: Spinal muscular atrophy (SMA) is caused by insufficient levels of the survival motor neuron protein SMN. The SMN locus on chromosome 5q13 contains two inverted copies of SMN called SMN1 and SMN2 which are 99% identical at the amino acid level. SMN1 is a fully functional protein and SMN2 skips exon 7 90% of the time. Skipping of exon 7 produces non-functional protein product. 10% of the SMN2 protein includes exon 7 and is fully functional. In the SMA disease state, mutations in the SMN1 locus are the cause of the disease state. Because only 10% of SMN2 is of the fully functional form, it is not sufficient to overcome the deficiency produced by the loss of the SMN1 product. A therapy that either increase the amount of SMN2 product made or to increase the inclusion of exon 7 has been proposed for the treatment of SMA. We have designed an assay to identify small molecules that can increase the amount of functional SMN2 product by appending a luciferase reporter gene after the native SMN2 gene, such that inclusion of exon 7 in the expressed product places the luciferase sequence in frame, thus generating functional luciferase enzyme.
NCGC Assay Protocol Summary: This screen utilizes a luciferase reporter gene assay, combining the promoter with the major portion of the native SMN2 cDNA (exons 1 -7, intron 8 , exon 8 fused to luciferase) stably expressed in HEK293 cells. Compounds that increase luciferase signal presumably enhance expression of the functional SMN2 splice variant. Passaging media contained DMEM w/ glutamax (+phenol red) 10% FCS, 1x pen/strep, 200 ug/ml hygro, 1x sodium pyruvate. Assay media contained DMEM w/ glutamax (-phenol red) 10% FCS, 1x pen strep, 1x pyruvate Sequence, Parameter, Value, Description (1) Cells, 5 uL, 2000 cells/well, 1536 TC treated White solid bottom plate (2) Time, 10-12 hours, 37C 5% CO2 (3) Compound, 23 nl, MLSMR Library (4) Control Compound, 23 nL, Sodium butyrate st 4.5mM (final) conc (5) Time, 30-36 hours, 37C 5% CO2 (6) Reagent, 3 ul, One Glo (TM) from Promega (7) Time, 5-15 minutes, Room temp (8) Detector, Viewlux: luminescent read, 60 second integration, high speed 2x binning Keywords: Spinal muscular atrophy, SMA, SMN2, high throughput screening, MLSMR, MLPCN, NIH Roadmap, qHTS and NCGC

Which “activity, positive = activation” value does the source give for O=C(NCc1ccccc1)C1CCN(c2nc(-c3ccc(Br)cc3)cs2)CC1 here?
Its value is -4.76%.

Which Potency does the source give for NC(=O)C1CCN(c2nc(-c3ccc(Cl)cc3)cs2)CC1 here?
Its Potency is 1.09 µM (active).

With NC(=O)C1CCN(c2nnc(-c3ccc4c(c3)OCCCO4)s2)CC1 as the compound, how does the Potency read?
The Potency was 0.0972 µM (active).

For N#Cc1cccc(-c2csc(N3CCC(C(N)=O)CC3)n2)c1, which “activity, positive = activation” value is on record?
The value was 10.7%.

Which Potency does the source give for Cc1ccc(-c2ccnc(N3CCC(C(N)=O)CC3)n2)cc1 here?
The Potency was 0.308 µM (active).

For c1c[nH]c(C2CCN(c3ncc(-c4ccc5c(c4)OCCCO5)s3)CC2)n1, which Potency is on record?
The Potency was 2.18 µM (active).

Which Potency does the source give for NC(=O)C1CCN(c2nc(-c3ccc4c(c3)OCCCO4)cs2)CC1 here?
Its Potency is 0.487 µM (active).

Which Potency does the source give for NC(=O)C1CCN(c2cc(-c3ccc4c(c3)OCCCO4)ncn2)CC1 here?
Its Potency is 6.14 µM (active).

Which Potency does the source give for NC(=O)C1CCN(c2ncc(-c3ccc(Cl)cc3)s2)CC1 here?
The Potency was 0.137 µM (active).

With O=C(c1ccco1)N1CCN(c2nc(-c3ccc(Br)cc3)cs2)CC1 as the compound, how does the “activity, positive = activation” value read?
The value was -35.5%.

Which Potency does the source give for CCOC(=O)C1CCN(c2nc(-c3ccc(Br)cc3)cs2)CC1 here?
The Potency was 4.87 µM (active).

With CN(C)c1cccc(-c2cnc(N3CCC(c4ncc[nH]4)CC3)s2)c1 as the compound, how does the Potency read?
The Potency was 3.45 µM (active).

With Cc1cnc(N2CCC(C(N)=O)CC2)nc1-c1cccc(N(C)C)c1 as the compound, how does the “activity, positive = activation” value read?
Its value is 7.67%.

Which Potency does the source give for CC(=O)N1CCN(c2nc(-c3ccc(Br)cc3)cs2)CC1 here?
The Potency was 2.44 µM (active).

Which “activity, positive = activation” value does the source give for O=S(=O)(c1ccccc1)N1CCN(c2nc(-c3ccc(Br)cc3)cs2)CC1 here?
Its value is 7.14%.

For NC(=O)C1CCN(c2nc(-c3ccc([N+](=O)[O-])cc3)cs2)CC1, which Potency is on record?
The Potency was 5.47 µM (active).

For CC(=O)C1CCN(c2ncc(-c3ccc4c(c3)OCCCO4)s2)CC1, which “activity, positive = activation” value is on record?
Its value is -9.36%.

For CN(C)c1cccc(-c2ncc(F)c(N3CCC(C(N)=O)CC3)n2)c1, which Potency is on record?
The Potency was 2.44 µM (active).

With NC(=O)N1CCN(c2nc(-c3ccc(Br)cc3)cs2)CC1 as the compound, how does the Potency read?
The Potency was 13.7 µM (active).

With NC(=O)C1CCN(c2nc(-c3ccc(Oc4ccccc4)cc3)cs2)CC1 as the compound, how does the Potency read?
Its Potency is 4.34 µM (active).

For N#Cc1ccccc1-c1csc(N2CCC(C(N)=O)CC2)n1, which “activity, positive = activation” value is on record?
Its value is 10%.

With Cc1ccc(-c2cnc(N3CCC(C(N)=O)CC3)s2)cc1 as the compound, how does the Potency read?
The Potency was 0.0688 µM (active).

Which “activity, positive = activation” value does the source give for Brc1ccc(-c2csc(N3CCNCC3)n2)cc1 here?
Its value is -82.8%.

Which Potency does the source give for NC1CCN(c2nc(-c3ccc(Br)cc3)cs2)CC1 here?
The Potency was 1.94 µM (active).

For NC(=O)C1CCN(c2ncc(-c3ccc(Br)cc3)s2)CC1, which Potency is on record?
The Potency was 0.218 µM (active).

With COc1ccccc1-c1csc(N2CCC(C(N)=O)CC2)n1 as the compound, how does the “activity, positive = activation” value read?
Its value is -17.9%.

For CS(=O)(=O)c1ccc(-c2csc(N3CCC(C(N)=O)CC3)n2)cc1, which “activity, positive = activation” value is on record?
The value was -5%.

For NC(=O)C1CCN(c2ncnc(-c3ccc4c(c3)OCCCO4)n2)CC1, which Potency is on record?
Its Potency is 2.44 µM (active).

With O=C(O)C1CCN(c2nc(-c3ccc(Br)cc3)cs2)CC1 as the compound, how does the Potency read?
Its Potency is 2.44 µM (active).

For CN(C)c1cccc(-c2cnc(N3CCC(C(N)=O)CC3)s2)c1, which Potency is on record?
The Potency was 0.0244 µM (active).

Which Potency does the source give for NC(=O)C1CCN(c2nc(-c3ccc4c(c3)CCO4)cs2)CC1 here?
Its Potency is 12.2 µM (active).

With NC(=O)C1CCN(c2nccc(Cl)n2)CC1 as the compound, how does the “activity, positive = activation” value read?
Its value is 0%.

For CN(C)c1cccc(-c2ncnc(N3CCC(C(N)=O)CC3)n2)c1, which Potency is on record?
The Potency was 0.772 µM (active).

Which Potency does the source give for NC(=O)C1CCN(c2ncc(-c3cccc(F)c3)s2)CC1 here?
Its Potency is 1.94 µM (active).

With CN(C)c1cccc(-c2nnc(N3CCC(C(N)=O)CC3)s2)c1 as the compound, how does the Potency read?
Its Potency is 0.218 µM (active).

For NC(=O)C1CCN(c2ncc(-c3cccc(N4CCOCC4)c3)s2)CC1, which Potency is on record?
The Potency was 1.94 µM (active).

For COc1ccc(-c2cnc(N3CCC(C(N)=O)CC3)s2)cc1OC, which Potency is on record?
Its Potency is 7.72 µM (active).

With NC(=O)C1CCN(c2nccc(-c3ccc4c(c3)OCCCO4)n2)CC1 as the compound, how does the Potency read?
Its Potency is 1.54 µM (active).

With CS(=O)(=O)N1CCN(c2nc(-c3ccc(Br)cc3)cs2)CC1 as the compound, how does the “activity, positive = activation” value read?
The value was -26.1%.

Which Potency does the source give for O=C(Nc1ccccc1)C1CCN(c2nc(-c3ccc(Br)cc3)cs2)CC1 here?
The Potency was 1.54 µM (active).

Reference: PubChem BioAssay AID488832 (National Center for Advancing Translational Sciences (NCATS), 2010)
